Data reported in PubChem BioAssay (EPA / NIEHS).
Records with an inconclusive call do not appear. Active and inactive are the calls of the source. Rule for the calls: active = hit-call score of the fitted dose curve at least 0.9, where 1 is the maximum; inconclusive = response in the unintended direction; inactive = score below 0.9.

What was measured:
[1] = tested on: rat Adrenergic, Alpha 1B Receptor (Adra1B), gene 24173; assay: NVS_GPCR_rAdra1B: NovaScreen (NVS) G Protein-Coupled Receptor Assay for rat Adrenergic, Alpha 1B Receptor (Adra1B) (AID 2283297)
Procedure, shortened: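 Filter-binding radioligand competition on membranes from rat liver, read after 1 h by scintillation counting. Single-concentration duplicate screen at 25 uM, followed by concentration-response on actives, normalised to DMSO.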

[2] = target: rat Adrenergic Receptor, Beta (Adrb), Non-selective Binding, Adrb1 (gene 24925) (UniProt P18090); assay: NVS_GPCR_rAdrb_NonSelective: NovaScreen (NVS) G Protein-Coupled Receptor Assay for rat Adrenergic Receptor, Beta (Adrb), Non-selective Binding (AID 2283298)
Sequence of rat Adrenergic Receptor, Beta (Adrb), Non-selective Binding, Adrb1 (gene 24925) (P18090 whole entry, looked up): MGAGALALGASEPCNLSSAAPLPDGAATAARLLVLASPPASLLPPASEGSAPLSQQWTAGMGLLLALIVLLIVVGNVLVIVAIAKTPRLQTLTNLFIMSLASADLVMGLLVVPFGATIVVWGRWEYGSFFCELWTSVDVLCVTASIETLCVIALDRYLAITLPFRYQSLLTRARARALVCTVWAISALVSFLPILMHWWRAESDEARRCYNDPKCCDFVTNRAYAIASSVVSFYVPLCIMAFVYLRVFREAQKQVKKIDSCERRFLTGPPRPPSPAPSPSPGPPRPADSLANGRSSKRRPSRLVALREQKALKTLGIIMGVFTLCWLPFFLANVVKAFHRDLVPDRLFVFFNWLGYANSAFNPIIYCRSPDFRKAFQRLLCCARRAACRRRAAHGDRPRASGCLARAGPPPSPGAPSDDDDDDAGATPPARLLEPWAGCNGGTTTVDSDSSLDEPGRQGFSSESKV
Procedure, shortened: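 Rat cortical membranes incubated 1 h with beta-adrenergic radioligand and test chemical; bound ligand measured by filtration and scintillation counting. Screen at 25 uM duplicate, then concentration series with 50 uM maximum; loss of signal versus DMSO.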

[3] = target: Voltage-dependent N-type calcium channel subunit alpha-1B (Rattus norvegicus) (UniProt Q02294); assay: NVS_IC_rCaChN: NovaScreen (NVS) Ion Channel Assay for rat Calcium Channel, Type N (CaChN) (AID 2283317)
[4] = target: rat Adrenergic Receptor, Alpha 2 (Adra2), Non-selective Binding, Adra2a (gene 25083) (UniProt P22909); assay: NVS_GPCR_rAdra2_NonSelective: NovaScreen (NVS) G Protein-Coupled Receptor Assay for rat Adrenergic Receptor, Alpha 2 (Adra2), Non-selective Binding (AID 2283299)
Sequence of rat Adrenergic Receptor, Alpha 2 (Adra2), Non-selective Binding, Adra2a (gene 25083) (P22909 whole entry, looked up): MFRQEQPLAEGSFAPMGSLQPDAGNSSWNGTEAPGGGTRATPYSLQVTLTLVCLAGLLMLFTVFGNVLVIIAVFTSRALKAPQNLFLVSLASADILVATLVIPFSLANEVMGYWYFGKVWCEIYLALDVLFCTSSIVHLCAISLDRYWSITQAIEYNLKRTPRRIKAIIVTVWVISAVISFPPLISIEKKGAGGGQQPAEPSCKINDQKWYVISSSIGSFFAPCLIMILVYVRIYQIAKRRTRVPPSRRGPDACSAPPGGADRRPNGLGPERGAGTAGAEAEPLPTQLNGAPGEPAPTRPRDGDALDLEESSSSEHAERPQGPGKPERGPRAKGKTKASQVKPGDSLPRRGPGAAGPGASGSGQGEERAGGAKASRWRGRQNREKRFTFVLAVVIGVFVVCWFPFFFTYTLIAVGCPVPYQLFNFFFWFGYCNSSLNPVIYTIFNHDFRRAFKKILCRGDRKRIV
Procedure, shortened: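 Filter-based scintillation counting of radioligand binding to rat cortical membrane receptors, measured 1.25 hours post-dosing; loss of signal versus DMSO indicates displacement. Initial single-concentration duplicate at 25 uM, then concentration series.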

[5] = target: rat Gamma-Aminobutyric Acid Type B Receptor (GABBR), Gabbr1 (gene 81657) (UniProt Q9Z0U4); assay: NVS_GPCR_rGABBR: NovaScreen (NVS) G Protein-Coupled Receptor Assay for rat Gamma-Aminobutyric Acid Type B Receptor (GABBR) (AID 2283301)
Sequence of rat Gamma-Aminobutyric Acid Type B Receptor (GABBR), Gabbr1 (gene 81657) (Q9Z0U4 whole entry, looked up): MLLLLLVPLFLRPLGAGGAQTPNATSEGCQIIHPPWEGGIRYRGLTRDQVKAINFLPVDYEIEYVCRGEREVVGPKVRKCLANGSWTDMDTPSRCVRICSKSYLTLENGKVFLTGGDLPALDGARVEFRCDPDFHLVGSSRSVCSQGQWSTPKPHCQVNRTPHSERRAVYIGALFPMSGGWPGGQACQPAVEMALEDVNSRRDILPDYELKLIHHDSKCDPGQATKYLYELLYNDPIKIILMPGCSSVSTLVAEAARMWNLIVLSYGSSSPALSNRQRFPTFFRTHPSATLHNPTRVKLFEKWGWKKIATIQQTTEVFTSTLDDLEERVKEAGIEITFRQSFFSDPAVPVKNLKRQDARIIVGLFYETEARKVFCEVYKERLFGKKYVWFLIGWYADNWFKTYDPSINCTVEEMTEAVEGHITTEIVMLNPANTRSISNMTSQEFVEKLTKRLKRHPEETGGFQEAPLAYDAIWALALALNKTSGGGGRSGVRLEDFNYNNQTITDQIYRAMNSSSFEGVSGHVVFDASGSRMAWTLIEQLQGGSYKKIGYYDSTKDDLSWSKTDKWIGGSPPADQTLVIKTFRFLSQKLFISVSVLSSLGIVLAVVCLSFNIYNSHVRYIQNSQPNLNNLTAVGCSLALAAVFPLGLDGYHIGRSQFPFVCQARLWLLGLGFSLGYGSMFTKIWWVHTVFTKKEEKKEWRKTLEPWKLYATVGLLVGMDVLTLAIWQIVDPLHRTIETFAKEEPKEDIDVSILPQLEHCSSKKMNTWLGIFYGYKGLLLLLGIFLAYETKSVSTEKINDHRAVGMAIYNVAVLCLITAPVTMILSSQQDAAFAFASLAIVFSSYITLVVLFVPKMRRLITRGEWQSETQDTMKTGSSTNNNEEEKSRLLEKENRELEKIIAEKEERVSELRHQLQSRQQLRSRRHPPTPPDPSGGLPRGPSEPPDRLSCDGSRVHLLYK
Procedure, shortened: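 Rat cortical membrane preparation, competitive radioligand binding for 1 h with filtration and scintillation readout. Actives from duplicate single-point 25 uM screening proceeded to concentration series with 50 uM top concentration.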

[6] = target: rat Glutamate Metabotropic Receptor 5 (MGluR5), Grm5 (gene 24418) (UniProt P31424); assay: NVS_GPCR_rmMGluR5: NovaScreen (NVS) G Protein-Coupled Receptor Assay for rat Glutamate Metabotropic Receptor 5 (MGluR5) (AID 2283307)
Sequence of rat Glutamate Metabotropic Receptor 5 (MGluR5), Grm5 (gene 24418) (P31424 whole entry, looked up): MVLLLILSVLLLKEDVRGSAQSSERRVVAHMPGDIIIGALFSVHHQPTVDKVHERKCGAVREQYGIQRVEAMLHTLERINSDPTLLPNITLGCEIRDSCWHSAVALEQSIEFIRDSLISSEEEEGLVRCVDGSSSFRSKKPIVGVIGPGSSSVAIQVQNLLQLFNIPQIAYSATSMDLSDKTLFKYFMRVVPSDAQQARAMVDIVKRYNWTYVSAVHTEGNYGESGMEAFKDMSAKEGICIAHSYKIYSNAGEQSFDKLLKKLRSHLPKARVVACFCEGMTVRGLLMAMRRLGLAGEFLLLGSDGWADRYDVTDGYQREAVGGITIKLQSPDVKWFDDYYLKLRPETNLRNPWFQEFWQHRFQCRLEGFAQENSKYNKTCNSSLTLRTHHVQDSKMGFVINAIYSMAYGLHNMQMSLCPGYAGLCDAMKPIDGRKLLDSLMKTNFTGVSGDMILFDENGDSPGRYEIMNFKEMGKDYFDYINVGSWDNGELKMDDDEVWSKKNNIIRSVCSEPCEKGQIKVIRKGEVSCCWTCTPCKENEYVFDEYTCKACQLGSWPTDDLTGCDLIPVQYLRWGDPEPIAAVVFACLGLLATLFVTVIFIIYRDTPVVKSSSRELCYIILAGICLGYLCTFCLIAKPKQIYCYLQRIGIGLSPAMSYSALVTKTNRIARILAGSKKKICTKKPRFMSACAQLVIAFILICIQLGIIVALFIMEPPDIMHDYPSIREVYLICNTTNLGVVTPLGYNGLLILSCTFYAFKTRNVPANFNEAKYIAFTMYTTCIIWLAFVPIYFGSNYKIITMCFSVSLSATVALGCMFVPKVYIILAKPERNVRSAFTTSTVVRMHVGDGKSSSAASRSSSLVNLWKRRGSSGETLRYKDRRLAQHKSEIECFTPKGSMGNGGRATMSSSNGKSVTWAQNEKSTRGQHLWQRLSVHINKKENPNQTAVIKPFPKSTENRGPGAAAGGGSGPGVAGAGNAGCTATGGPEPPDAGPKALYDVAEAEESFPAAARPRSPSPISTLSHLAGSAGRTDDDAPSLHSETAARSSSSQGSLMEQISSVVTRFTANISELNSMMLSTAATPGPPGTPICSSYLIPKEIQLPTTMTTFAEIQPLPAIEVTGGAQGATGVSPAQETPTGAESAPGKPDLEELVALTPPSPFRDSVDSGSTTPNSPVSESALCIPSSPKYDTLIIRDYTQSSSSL
Procedure, shortened: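 Compounds first screened in duplicate at 25 uM, then in concentration series up to 50 uM if over threshold. Radioligand displacement on rat whole-brain membranes, filtration and scintillation counting after 1.5 h; binding loss relative to DMSO.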

[7] = target: human Neonicotinoid receptor (NNR), CHRNA2 (gene 1135) (UniProt Q15822); assay: NVS_LGIC_hNNR_NBungSens: NovaScreen (NVS) Ligand-Gated Ion Channel Assay for human Neonicotinoid receptor (NNR) (AID 2283313)
Sequence of human Neonicotinoid receptor (NNR), CHRNA2 (gene 1135) (Q15822 whole entry, looked up): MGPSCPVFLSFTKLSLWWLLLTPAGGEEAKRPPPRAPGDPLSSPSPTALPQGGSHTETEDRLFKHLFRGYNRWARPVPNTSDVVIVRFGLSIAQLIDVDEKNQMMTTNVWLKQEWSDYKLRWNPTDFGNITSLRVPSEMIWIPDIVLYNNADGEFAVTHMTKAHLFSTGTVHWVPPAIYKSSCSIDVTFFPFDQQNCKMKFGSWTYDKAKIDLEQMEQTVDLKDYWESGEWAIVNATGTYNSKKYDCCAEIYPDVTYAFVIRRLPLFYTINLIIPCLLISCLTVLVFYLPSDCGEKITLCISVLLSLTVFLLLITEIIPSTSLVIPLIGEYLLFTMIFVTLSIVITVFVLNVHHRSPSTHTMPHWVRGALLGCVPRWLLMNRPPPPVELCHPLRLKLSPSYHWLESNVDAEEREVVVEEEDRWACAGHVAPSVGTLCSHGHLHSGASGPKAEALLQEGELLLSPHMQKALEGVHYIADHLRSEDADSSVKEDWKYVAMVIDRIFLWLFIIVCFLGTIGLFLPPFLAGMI
Procedure, shortened: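 Compounds first screened in duplicate at 25 uM, then actives re-tested in single-replicate dose series up to 50 uM. Binding measured as displacement of specific radioligand from neuroblastoma membrane receptors after 2 h, scintillation read on filters.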

[8] = target: rat Vasopressin 1 Receptor (V1), Avpr1a (gene 25107) (UniProt P30560); assay: NVS_GPCR_rV1: NovaScreen (NVS) G Protein-Coupled Receptor Assay for rat Vasopressin 1 Receptor (V1) (AID 2283316)
Sequence of rat Vasopressin 1 Receptor (V1), Avpr1a (gene 25107) (P30560 whole entry, looked up): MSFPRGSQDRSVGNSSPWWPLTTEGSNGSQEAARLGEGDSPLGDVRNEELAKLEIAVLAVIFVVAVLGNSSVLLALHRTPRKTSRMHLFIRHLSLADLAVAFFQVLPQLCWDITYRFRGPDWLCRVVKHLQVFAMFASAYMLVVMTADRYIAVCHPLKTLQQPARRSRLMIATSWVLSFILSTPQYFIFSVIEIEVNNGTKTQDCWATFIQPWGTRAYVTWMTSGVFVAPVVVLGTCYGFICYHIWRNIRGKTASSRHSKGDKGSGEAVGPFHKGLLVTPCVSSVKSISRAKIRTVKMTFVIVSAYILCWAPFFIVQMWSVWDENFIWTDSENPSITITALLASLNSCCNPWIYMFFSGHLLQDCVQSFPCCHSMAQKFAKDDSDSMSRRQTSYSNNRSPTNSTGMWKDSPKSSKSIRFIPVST
Method: NVS_GPCR_rV1 is a biochemical, single-readout assay that uses extracted gene-proteins from Rat liver membranes in a tissue-based cell-free assay. Measurements were taken 1.5 hours after chemical dosing in a 48-well plate.NVS_GPCR_rV1 is one of one assay component(s) measured or calculated from the NVS_GPCR_rV1 assay. It is designed to make measurements of radioligand binding, a form of binding reporter, as detected with scintillation counting signals by Filter-based radiodetection technology.Data from the assay component NVS_GPCR_rV1 was analyzed into 1 assay endpoint. This assay endpoint, NVS_GPCR_rV1, was analyzed in the positive analysis fitting direction relative to DMSO as the negative control and baseline of activity. […] Furthermore, this assay endpoint can be referred to as a primary readout, because the performed assay has only produced 1 assay endpoint. […]
Binding assays used specific radioligands (tritiated, iodinated) with non-radioactive competitive displacement ligands in agonist or antagonist protocols (as indicated) and various reference compounds and inhibitors to titrate specific binding to receptors and transporters. Most enzyme assays (CYPs, kinases, phosphatases, proteases, HDACs) used recombinant protein and specific substrates (fluorescence mostly, some colorimetric and radioactive) and inhibitors, followed by a biochemical separation of substrate and product. […]

Fc1ccc(Oc2ccnc3cc(Cl)cc(Cl)c23)cc1
outcome [1]: inactive

CCOP(=S)(OCC)SCn1c(=O)oc2cc(Cl)ccc21
outcome [1]: inactive

CCNc1nc(Cl)nc(NCC)n1
outcome [2]: inactive
outcome [3]: inactive

CON(C)C(=O)Nc1ccc(Cl)c(Cl)c1
outcome [2]: inactive

O=C(Nc1ccccc1)Nc1ccnc(Cl)c1
AC50 [4]: 9.64 µM (active)

CC1COC(Cn2cncn2)(c2ccc(Oc3ccc(Cl)cc3)cc2Cl)O1 (configuration not stated)
AC50 [4]: 2.28 µM (active)

COc1nc(C)nc(NC(=O)NS(=O)(=O)c2ccccc2Cl)n1
outcome [5]: inactive

CCCCOC(=O)c1ccccc1C(=O)OCCCC
outcome [6]: inactive
outcome [3]: inactive

Cc1ccc(-c2c(Cl)nc(C#N)n2S(=O)(=O)N(C)C)cc1
AC50 [7]: 1.21 µM (active)

CO/C=C(/C(=O)OC)c1ccccc1Oc1cc(Oc2ccccc2C#N)ncn1
AC50 [8]: 26.4 µM (active)
